Data on 8 compounds can be found in PubChem BioAssay (NCATS).

Values joined by “and” are separate entries in the source; they are usually repeats but may differ in a detail not shown here. Equal values may be shown once. Results filed as inconclusive are left out. Active and inactive are the calls of the source. Unless noted, the call rests on the fitted dose curve; in most records, active means well fitted curve in the direction sought with a large enough effect; inconclusive means small, poorly fitted or top-dose-only effect, or another doubt; inactive means no such curve, though single readings can be large; an effect the other way counts as inactive or inconclusive.

Experiment [1] has as its target Tyrosine-protein kinase Yes (Homo sapiens) (UniProt P07947). As to the kind of experiment: qHTS for small molecule inhibitors of Yes1 kinase: Primary Screen (AID 686947). Further: nearly all actives have a fitted effect of over 60% in size. Further: potency means the concentration at half of the fitted maximal effect. The method in brief:
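Yes1 (4 nM) preincubated 20 min with compound, then 60 min room-temperature reaction with 0.1 mM ATP and 0.3 mg/mL poly(E4Y) in pH 7.5 Tris, 10 mM MgCl2. ADP measured by ADP-Glo luminescence, normalised to enzyme/no-enzyme controls.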
On the technique in general: qHTS replaces the single test concentration by a dilution series.

In experiment [2] the target is Arylsulfatase A (Homo sapiens) (UniProt P15289). As to the kind of experiment: qHTS screen for enhancers of Arylsulfatase A (ASA1): LOPAC Validation Assay (AID 720538). Further: potency means the concentration at half of the fitted maximal effect. The gist of the method: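 First, ASA-I179S fibroblasts from an MLD patient adhered for 6 hrs. Next, compounds were added for 48h. Then pNCS substrate (0.5mM final) with lysis buffer reacted 14h at room temperature before NaOH stop and fluorescence measurement.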
Chain of Arylsulfatase A (Homo sapiens) (P15289 whole entry, looked up): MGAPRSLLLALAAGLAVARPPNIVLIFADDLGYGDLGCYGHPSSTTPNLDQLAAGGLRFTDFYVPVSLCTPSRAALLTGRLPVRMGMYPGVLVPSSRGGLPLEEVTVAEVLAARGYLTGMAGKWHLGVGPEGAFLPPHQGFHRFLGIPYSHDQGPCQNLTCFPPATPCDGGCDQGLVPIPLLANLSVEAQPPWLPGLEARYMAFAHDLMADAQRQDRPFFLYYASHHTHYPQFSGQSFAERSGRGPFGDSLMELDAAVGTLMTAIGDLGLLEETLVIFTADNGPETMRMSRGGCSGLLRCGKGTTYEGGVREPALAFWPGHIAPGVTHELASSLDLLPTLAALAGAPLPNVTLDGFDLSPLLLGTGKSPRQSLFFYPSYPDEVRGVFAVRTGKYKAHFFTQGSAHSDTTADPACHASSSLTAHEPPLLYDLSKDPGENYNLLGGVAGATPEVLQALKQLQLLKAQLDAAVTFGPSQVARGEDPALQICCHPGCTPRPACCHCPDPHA

Experiment [3] is described as follows: qHTS for compounds that reverse cellular toxicity of Amyloid beta (A-beta) peptide in yeast: LOPAC Validation Assay (AID 720559).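 Further: plate controls were DMSO for no effect and equimolar ferric chloride plus clioquinol rescue for full effect.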 The method in brief: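 Activity is expressed relative to DMSO and an equimolar ferric chloride/clioquinol mix. Compounds were pinned into medium with A-beta-expressing yeast, grown 48 hr at 30 C, then read by absorbance at 600 nm.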

Experiment [4] can be described thus: qHTS for Activators of Parkin Expression: LOPAC Validation Assay (NLuc Reporter) (AID 720572;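 further: 0% = DMSO and 100% = positive control compound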). The gist of the method: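 Neuronal cells with a Parkin promoter-driven FLuc/NLuc coincidence reporter were treated 24 h at 37 C in 7-point dose response (LOPAC). NLuc luminescence read after FLuc; signals normalized to DMSO and positive control (100%).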
The nature of experiment [5]: qHTS for Activators of Parkin Expression: LOPAC Validation Assay (FLuc Reporter) (AID 720573; further: potency means the concentration at half of the fitted maximal effect). The gist of the method: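 A neuronal cell line harbouring FLuc and NLuc reporters behind the Parkin promoter was exposed to compounds for 24 h. Firefly luciferase signal, measured after 10 min with detection reagent, was scaled to DMSO and positive-control wells.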
Experiment [6] has as its target T1, Hexokinase-4 (Homo sapiens) + Glucokinase regulatory protein (Homo sapiens) (UniProt P35557+Q14397). In words: qHTS assay for inhibitors of recombinant human GCK-GKRP interaction: Diaphorase-coupled assay (AID 743205). The method in brief:
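Inhibitors of the GCK–GKRP complex relieve GKRP suppression of GCK, detected through a G6PDH–diaphorase cascade reducing resazurin. Human GST-GCK and FLAG-GKRP are used at 10 nM with 5 mM glucose and 0.4 mM ATP.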

The target in experiment [7] is T1, Hexokinase-4 (Homo sapiens) + Glucokinase regulatory protein (Homo sapiens). In words: qHTS assay for inhibitors of recombinant human GCK-GKRP interaction: ADP-Glo assay (AID 743206).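 Further: plate controls were DMSO plus enzyme for no effect and no enzyme for full effect.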 The method in brief:
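GST-GCK and FLAG-GKRP (15 nM each in the dispensed mix, with 2 uM S6P) react with 0.4 mM ATP and 5 mM glucose (final) in Hepes pH 7.6 for 60 min at room temperature. ADP is measured by ADP-Glo luminescence.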

For experiment [8] the target is unchanged. As to the kind of experiment: qHTS assay for inhibitors of recombinant human GCK-GKRP interaction: HTRF assay (AID 743207).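 Further: 0% = DMSO with GCK present and -100% = DMSO wells lacking GCK.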 The method in brief:
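Steps: dispense GCK–GKRP complex (5 nM each, GST- and FLAG-tagged) with 2 uM S6P; pin in compounds; add XL665/Eu-cryptate-labelled antibodies; incubate 60 min at room temperature; read time-resolved FRET at 665 and 615 nm.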

A short description of experiment [9]: qHTS Assay for Identifying Gametocytocidal Compounds (AID 743244). Further: potency means the concentration at half of the fitted maximal effect.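 On max response: on the % scale 0 is the no-effect control and ±100 the full control effect; actives lower the fluorescent signal which means gametocytes are killed.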 The settings on record: P. falciparum 3D7 stage III-V gametocytes, alamarBlue, 72 h; max response: stronger effect = lower value. The method in brief:
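Viability read-out was resazurin reduction (alamarBlue, 24 h) measured at Ex 525/Em 598 nm. Beforehand, late-stage (III-V) 3D7 P. falciparum gametocytes at 20,000 cells/well were incubated with compound 72 h at 37C under 5% CO2.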

The nature of experiment [10]: qHTS profiling for inhibitors of Plasmodium falciparum (3D7) proliferation (AID 743322; call rule not given here;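 further: infected erythrocytes exposed to compound for 72 h before lysis; 100% = DMSO vehicle wells and 0% = 0.29 µM artemisinin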). The settings on record: P. falciparum 3D7 proliferation; at 28.7 µM (top of the series) unless noted. The gist of the method: (§1)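 Erythrocytes infected with P. falciparum (0.3% parasitemia, 2.5% hematocrit) incubated with compounds 72 h at 37 C, 5% CO2. Lysis with saponin/Triton buffer containing SYBR Green I, overnight at room temperature in the dark; DNA fluorescence (485/535 nm) normalised to 0.29 uM artemisinin and DMSO.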

Experiment [11] can be described thus: qHTS profiling for inhibitors of Plasmodium falciparum (DD2) proliferation (AID 743323; call rule not given here). The settings on record: lower = more inhibition; at 28.7 µM (top of the series) unless noted. The method in brief: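 P. falciparum Dd2-infected erythrocytes (0.3% parasitemia, 2.5% hematocrit) exposed 72 h at 37 C, 5% CO2. Lysis with SYBR Green, overnight at room temperature, fluorescence 485/535 nm; normalized to 0.29 uM artemisinin and DMSO.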

Experiment [12] can be described thus: qHTS profiling for inhibitors of Plasmodium falciparum (HB3) proliferation (AID 743324).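 Further: 100% = DMSO vehicle wells and 0% = artemisinin-treated control wells.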 To be noted: Plasmodium falciparum HB3 blood-stage proliferation; at 28.7 µM (top of the series) unless noted. The gist of the method: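 P. falciparum HB3 grown in erythrocytes (0.3% parasitemia, 2.5% hematocrit final) with compound for 72 h at 37 C, 5% CO2. Parasite DNA detected by SYBR Green after saponin/triton lysis overnight; normalized to 0.29 uM artemisinin and DMSO.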

The nature of experiment [13]: qHTS profiling of the MIPE4 collection as inhibitors of Plasmodium falciparum (3D7) proliferation (AID 743344; call rule not given here;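 further: scaled between DMSO vehicle wells and 0.29 µM artemisinin as full inhibition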). To be noted: P. falciparum 3D7 in erythrocytes, SYBR Green DNA fluorescence, 72 h; at 28.5 µM (top of the series) unless noted. The gist of the method: as §1
For experiment [14], the target named is Peroxisome proliferator-activated receptor alpha (Homo sapiens) (UniProt Q07869). As to the kind of experiment: qHTS assay for small molecule agonists of the peroxisome proliferator-activated receptor alpha (PPARalpha) signaling pathway (AID 651778). Further: % of control where 0% means no effect. The settings on record: PathHunter PPARalpha complementation, chemiluminescence, 6 h; stronger effect = higher value. The method in brief:
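Enzyme-fragment complementation assay in which ligand-bound PPARalpha translocates and forms an active enzyme that generates chemiluminescence. Cells were plated overnight, exposed to compound for 6 hr at 37 C, and then given detection reagent for 60 min at room temperature.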

Experiment [15] addresses Nuclear receptor ROR-gamma (Homo sapiens) (UniProt P51449). As to the kind of experiment: qHTS assay for small molecule antagonists of the retinoid-related orphan receptor gamma (ROR-gamma) signaling pathway (AID 651802).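 Further: luciferase reporter luminescence driven by ROR response element; on the % scale 0 is the no-effect control and ±100 the full control effect; nearly all actives have a fitted effect of over 60% in size.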 The gist of the method:
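CHO, TET-inducible ROR + RORE-LUC reporter, 1536-well qHTS. Compound pinned, doxycycline added, 16hr 37C/5% CO2. ONE-Glo, 30 min RT, luminescence; signal drop scored as antagonism.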

Experiment [16] in a line: qHTS assay for small molecule agonists of the antioxidant response element (ARE) signaling pathway measured by Nrf2-dependant transcriptional activity (AID 720636; active means well fitted curve in the direction sought with a large enough effect in the repeat runs; an effect the other way counts as inactive or inconclusive;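 further: HepG2 cells with an ARE-driven luciferase reporter; % of control where 0% means no effect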). The gist of the method: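 We exposed ARE-luc HepG2 cells, seeded in assay medium with 1% dialyzed FBS and allowed 6 hr to adhere, to test compounds overnight (16 hr, 37 C) before measuring luciferase with ONE-Glo.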

The nature of experiment [17]: qHTS assay for small molecule antagonists of the retinoid-related orphan receptor gamma (ROR-gamma) signaling pathway - cell viability counter screen (AID 720652; active means well fitted curve in the direction sought with a large enough effect in the repeat runs; an effect the other way counts as inactive or inconclusive;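 further: compound exposure lasted 16 hr before ATP read; on the % scale 0 is the no-effect control and ±100 the full control effect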). The method in brief: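 Luminescence from CellTiter-Glo after 30 min at room temperature reported cellular ATP as the cytotoxicity measure. Cells were the CHO reporter line with doxycycline-induced ROR-gamma expression, exposed to compound for 16 hr at 37 C.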

A short description of experiment [18]: qHTS assay for small molecule agonists of the antioxidant response element (ARE) signaling pathway measured by Nrf2-dependant transcriptional activity - cell viability counter screen (AID 720653; active means well fitted curve in the direction sought with a large enough effect in the repeat runs; an effect the other way counts as inactive or inconclusive; further: potency means the concentration at half of the fitted maximal effect; on max response: on the % scale 0 is the no-effect control and ±100 the full control effect). To be noted: ARE-bla HepG2 viability, CellTiter-Glo ATP luminescence, 16 h; max response: stronger effect = lower value. The method in brief: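 ARE-bla HepG2 cells treated with compounds for 16 h at 37C; this counter screen measures viability as intracellular ATP by CellTiter-Glo luminescence after 30 min at room temperature.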

A short description of experiment [19]: qHTS assay for cell viability of HEK293 cells (AID 743288). Further: nearly all actives have a fitted effect of over 50% in size. Further: potency means the concentration at half of the fitted maximal effect. On max response: on the % scale 0 is the no-effect control and ±100 the full control effect. To be noted: ATP luminescence (CellTiter-Glo), 18 h; max response: stronger effect = lower value. The method in brief: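 The Tox21 protocol used parental HEK293 cells treated for 18 h at 37 C with compounds delivered by pintool; ATP-coupled luminescence after 30 min at room temperature gave viability.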
The nature of experiment [20]: qHTS assay for cell viability of the p53RE-bla HCT-116 cell line (AID 743292). Further: nearly all actives have a fitted effect of over 55% in size. Further: potency means the concentration at half of the fitted maximal effect. The method in brief:
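In this qHTS counter-screen, metabolically competent p53RE-bla HCT-116 cells were counted via their ATP content. Compounds were applied for 16 h at 37 C and luciferase-coupled luminescence was measured.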

Chain of Peroxisome proliferator-activated receptor alpha (Homo sapiens) (Q07869 whole entry, looked up, the tested form may be a part): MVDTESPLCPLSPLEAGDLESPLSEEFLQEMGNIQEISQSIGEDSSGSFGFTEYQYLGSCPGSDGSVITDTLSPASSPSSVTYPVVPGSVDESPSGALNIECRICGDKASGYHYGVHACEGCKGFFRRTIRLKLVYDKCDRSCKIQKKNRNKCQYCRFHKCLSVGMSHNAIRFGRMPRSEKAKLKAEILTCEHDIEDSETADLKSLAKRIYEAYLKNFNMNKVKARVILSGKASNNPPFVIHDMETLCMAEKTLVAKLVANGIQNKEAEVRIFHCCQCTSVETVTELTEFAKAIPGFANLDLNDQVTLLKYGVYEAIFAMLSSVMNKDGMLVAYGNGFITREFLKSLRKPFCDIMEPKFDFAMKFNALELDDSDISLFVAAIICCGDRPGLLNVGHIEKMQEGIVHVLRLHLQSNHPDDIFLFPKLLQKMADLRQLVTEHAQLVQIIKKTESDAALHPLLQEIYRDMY
Chain of Tyrosine-protein kinase Yes (Homo sapiens) (P07947 whole entry, looked up): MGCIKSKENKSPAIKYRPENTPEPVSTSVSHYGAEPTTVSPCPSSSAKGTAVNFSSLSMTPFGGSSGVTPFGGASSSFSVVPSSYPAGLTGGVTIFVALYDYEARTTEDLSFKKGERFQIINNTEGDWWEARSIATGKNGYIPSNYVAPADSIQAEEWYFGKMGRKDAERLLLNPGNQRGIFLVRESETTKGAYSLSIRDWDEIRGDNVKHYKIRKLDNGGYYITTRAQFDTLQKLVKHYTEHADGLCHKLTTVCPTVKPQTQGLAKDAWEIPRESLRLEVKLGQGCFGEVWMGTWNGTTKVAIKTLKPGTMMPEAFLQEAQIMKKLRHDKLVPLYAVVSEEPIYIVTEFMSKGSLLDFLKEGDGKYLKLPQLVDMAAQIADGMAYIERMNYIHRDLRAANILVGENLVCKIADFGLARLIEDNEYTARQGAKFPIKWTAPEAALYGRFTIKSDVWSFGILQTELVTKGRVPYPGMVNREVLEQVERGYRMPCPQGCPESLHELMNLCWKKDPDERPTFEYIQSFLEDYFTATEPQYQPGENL
T1 sequence (P35557 whole entry, looked up): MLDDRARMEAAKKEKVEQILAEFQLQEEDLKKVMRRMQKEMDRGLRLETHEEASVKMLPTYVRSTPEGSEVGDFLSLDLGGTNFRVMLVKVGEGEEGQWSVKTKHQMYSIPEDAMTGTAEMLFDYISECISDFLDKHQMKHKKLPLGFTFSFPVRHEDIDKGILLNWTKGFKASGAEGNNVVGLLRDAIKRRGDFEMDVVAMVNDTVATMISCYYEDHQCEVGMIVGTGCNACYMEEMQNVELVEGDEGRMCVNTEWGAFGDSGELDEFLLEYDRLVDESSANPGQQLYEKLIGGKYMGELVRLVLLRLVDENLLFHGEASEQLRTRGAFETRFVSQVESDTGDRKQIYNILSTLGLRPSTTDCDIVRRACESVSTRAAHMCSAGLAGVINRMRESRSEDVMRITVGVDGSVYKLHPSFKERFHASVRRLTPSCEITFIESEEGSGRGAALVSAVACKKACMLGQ
T1 sequence (Q14397 whole entry, looked up): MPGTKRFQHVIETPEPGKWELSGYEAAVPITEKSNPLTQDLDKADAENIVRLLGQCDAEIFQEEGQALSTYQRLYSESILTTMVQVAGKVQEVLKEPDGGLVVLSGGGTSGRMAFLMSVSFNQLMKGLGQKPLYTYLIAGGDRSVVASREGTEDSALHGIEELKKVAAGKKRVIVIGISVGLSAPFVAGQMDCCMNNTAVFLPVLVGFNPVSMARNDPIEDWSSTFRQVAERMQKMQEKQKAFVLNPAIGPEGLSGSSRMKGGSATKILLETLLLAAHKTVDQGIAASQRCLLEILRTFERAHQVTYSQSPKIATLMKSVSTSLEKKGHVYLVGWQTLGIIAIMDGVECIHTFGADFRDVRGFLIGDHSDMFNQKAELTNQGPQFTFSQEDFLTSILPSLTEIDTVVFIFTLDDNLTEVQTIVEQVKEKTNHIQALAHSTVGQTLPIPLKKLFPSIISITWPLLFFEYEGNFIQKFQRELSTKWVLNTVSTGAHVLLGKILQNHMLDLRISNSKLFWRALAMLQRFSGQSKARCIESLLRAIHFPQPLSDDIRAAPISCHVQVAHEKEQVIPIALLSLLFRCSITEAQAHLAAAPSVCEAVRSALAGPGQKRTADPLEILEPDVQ
Chain of Nuclear receptor ROR-gamma (Homo sapiens) (P51449 whole entry, looked up): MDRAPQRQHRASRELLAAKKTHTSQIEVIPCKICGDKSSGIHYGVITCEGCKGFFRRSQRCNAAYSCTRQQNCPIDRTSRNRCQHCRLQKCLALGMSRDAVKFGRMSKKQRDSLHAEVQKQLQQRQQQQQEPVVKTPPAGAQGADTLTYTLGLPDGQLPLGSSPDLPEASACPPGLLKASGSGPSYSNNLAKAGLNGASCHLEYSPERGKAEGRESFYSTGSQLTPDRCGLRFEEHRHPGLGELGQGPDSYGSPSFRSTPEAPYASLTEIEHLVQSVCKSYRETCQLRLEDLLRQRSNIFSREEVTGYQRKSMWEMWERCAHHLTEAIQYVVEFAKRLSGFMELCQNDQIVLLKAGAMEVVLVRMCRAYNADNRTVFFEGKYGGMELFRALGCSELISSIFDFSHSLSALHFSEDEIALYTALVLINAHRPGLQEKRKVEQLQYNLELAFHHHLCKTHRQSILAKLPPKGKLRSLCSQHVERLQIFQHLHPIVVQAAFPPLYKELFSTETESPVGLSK

In the case of `C[C@@H](N)C1CCC(C(=O)Nc2ccncc2)CC1` (some centres undefined), the Potency result in [1], in experiment [2] and in experiment [5] was “inactive” throughout. For the same compound, the call in experiment [3], in [4], in [6], in [7] and in [8] was inactive. In addition, in experiment [9], the max response is -0.932% (inactive) and 18% (inactive). Besides, the remaining parasite growth % (stronger effect = lower value) in experiment [10] turned out to be 103%. In addition, in experiment [11], the activity, percent of control worked out at 103%. The remaining proliferation (% of control), lower = more inhibition in [12] was determined as 94.3%. Besides, in experiment [13], the parasite growth, % of DMSO control worked out at 85.6%.

Turning to `O=Nc1c(-c2c(O)[nH]c3cc(Br)ccc23)[nH]c2ccccc12`, the Potency was 0.154 µM (active) in experiment [1], 21.3 µM (active) in experiment [2] and 2.59 µM (active) in experiment [5]. Moreover, the result in [3], in [4], in experiment [6], in experiment [7] and in experiment [8] was inactive. Further, in [13], the parasite growth, % of DMSO control worked out at 2.9%.

In the case of `CS(=O)(=O)OCCCCOS(C)(=O)=O`, the max response in [14] was -1.17% (inactive) and -9.71% (inactive) and -0.247% (inactive); in [18], -5.06% (inactive) and -4.65% (inactive) and 2.24% (inactive); in experiment [9], 7.28% (inactive); in experiment [19] it was -9.44% (inactive) and 3.38% (inactive) and -6.4% (inactive). In addition, the result in experiment [15] and in experiment [17] was inactive. The Potency entry in experiment [16] and in experiment [20] was “inactive” throughout. In [13], the parasite growth, % of DMSO control is 89.8%.

As to `CNC[C@H](O)c1ccc(O)c(O)c1`, the max response in [14] is -0.497% (inactive); in [18], 4.44% (inactive); in [9], -9.4% (inactive) and 18.5% (inactive); in [19], -7.6% (inactive). Moreover, the compound was classed as inactive in experiment [3], in experiment [4], in experiment [6], in experiment [7] and in [8]. Besides, the Potency entry in experiment [5], in experiment [16] and in experiment [20] was “inactive” in each case. This compound also returned a parasite growth, % of DMSO control in [13] of 61.3% [at 57.5 µM].

As for `CCOC(=O)C(C)Oc1cccc2c(=O)n(CC(=O)Nc3ccc4c(c3)OCCO4)ccc12` (centres undefined), the Potency result in [1], in experiment [2] and in experiment [5] was “inactive” throughout. Besides, the compound was called inactive in experiment [3], in [4], in [6], in experiment [7] and in [8]. For the same compound, the max response in experiment [9] was 9.26% (inactive). Besides, in experiment [10], the remaining parasite growth % (stronger effect = lower value) came out at 115%. Also, the activity, percent of control in experiment [11] turned out to be 97.4%. For the same compound, the remaining proliferation (% of control), lower = more inhibition in experiment [12] worked out at 104%. In addition, the parasite growth, % of DMSO control in experiment [13] worked out at 72.1%.

Consider `CN(C)c1ccc2nc3ccc(=[N+](C)C)cc-3sc2c1`, for which the max response in [14] was -7.81% (inactive). The Potency in experiment [18] was 10 µM (active); in [9] it was 166 nM (active) and 303 nM (active); in experiment [19], 11.2 µM (active); in [20], 28.2 µM (active). The remaining parasite growth % (stronger effect = lower value) in experiment [10] worked out at 1.85% [at 57.5 µM]. For the same compound, the activity, percent of control in experiment [11] stood at 3.2% [at 57.5 µM]. In addition, the remaining proliferation (% of control), lower = more inhibition in [12] was determined as 14.3% [at 57.5 µM]. Further, the parasite growth, % of DMSO control in experiment [13] was 60.1% and 20%.

Regarding `N[C@@H](Cc1cc(I)c(Oc2cc(I)c(O)c(I)c2)c(I)c1)C(=O)O`, the max response in [14] was -3.72% (inactive); in [18] it was -2.98% (inactive); in [9] it was 2.42% (inactive); in [19] it was -6.73% (inactive). Moreover, in [20], the Potency entry is “inactive”. For the same compound, the parasite growth, % of DMSO control in experiment [13] stood at 89.8%.

Consider `O=C1NC(=O)C(c2ccccc2[N+](=O)[O-])=C1Nc1ccc(O)c(Cl)c1`, for which the outcome in [3], in experiment [4], in [6], in [7] and in experiment [8] was inactive. Moreover, in experiment [5], the Potency entry is “inactive”. The same compound came in with a parasite growth, % of DMSO control in experiment [13] of 68.6%.
